# Data: the supplement of paper PMC12282887
# ± gives the standard deviation of the averaged measurements.
# Legend:
# Assay in all cases: promoter activity interaction Z-score (Lux/OD deviation from empty-vector control); higher = stronger promoter induction by the compound
# [1] = tested on: E. coli BW25113 acrABp lux reporter
# Procedure, shortened: (§1)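 E. coli BW25113 (wild type or marA, soxS or rob deletion) carrying low-copy luxCDABE promoter reporters grew in 40 µl LB Lennox in 384-well plates at 37°C. Each compound was tested at four 1:2 dilutions in biological duplicates. OD600 and luminescence were read every 30 min for 12 h. Areas were taken over 0–8 h (wild type) or 1–9 h (mutants), and wells below 10% of median growth area were removed. The score is the Z-transformed residual of growth-normalised luminescence fitted against the empty-vector control.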
# [2] = tested on: E. coli BW25113 micFp lux reporter
# Procedure, shortened: as §1
# [3] = tested on: E. coli BW25113 ompFp lux reporter
# Procedure, shortened: as §1
# [4] = tested on: E. coli BW25113 robp lux reporter
# Procedure, shortened: as §1
# [5] = tested on: E. coli BW25113 soxSp lux reporter
# Procedure, shortened: as §1
# [6] = tested on: E. coli BW25113 tolCp lux reporter
# Procedure, shortened: as §1
# [7] = 28.4 µg/ml, genetic background: wild type
# [8] = 28.4 µg/ml, genetic background: ΔmarA
# [9] = 28.4 µg/ml, genetic background: Δrob
# [10] = 28.4 µg/ml, genetic background: ΔsoxS
# [11] = 56.8 µg/ml, genetic background: wild type
# [12] = 56.8 µg/ml, genetic background: ΔmarA
# [13] = 56.8 µg/ml, genetic background: Δrob
# [14] = 56.8 µg/ml, genetic background: ΔsoxS
# [15] = 113.7 µg/ml, genetic background: wild type
# [16] = 113.7 µg/ml, genetic background: ΔmarA
# [17] = 113.7 µg/ml, genetic background: Δrob
# [18] = 113.7 µg/ml, genetic background: ΔsoxS
# [19] = 227.3 µg/ml, genetic background: wild type
# [20] = 227.3 µg/ml, genetic background: ΔmarA
# [21] = 227.3 µg/ml, genetic background: Δrob
# [22] = 227.3 µg/ml, genetic background: ΔsoxS
structure (smiles),measurement,setting,value
O=c1[nH]c(=O)c2[nH]c(O)nc2[nH]1 [Sodium urate],promoter activity interaction Z-score,[1]; [7],0.0607 ± 0.068
same,promoter activity interaction Z-score,[1]; [8],-0.691 ± 0.25
same,promoter activity interaction Z-score,[1]; [9],0.112 ± 0.14
same,promoter activity interaction Z-score,[1]; [10],-0.119 ± 0.36
same,promoter activity interaction Z-score,[1]; [11],0.0108 ± 0.15
same,promoter activity interaction Z-score,[1]; [12],-1.36 ± 0.16
same,promoter activity interaction Z-score,[1]; [13],0.00464 ± 0.19
same,promoter activity interaction Z-score,[1]; [14],-0.118 ± 0.35
same,promoter activity interaction Z-score,[1]; [15],0.121 ± 0.12
same,promoter activity interaction Z-score,[1]; [16],-1.18 ± 0.34
same,promoter activity interaction Z-score,[1]; [17],-0.0273 ± 0.041
same,promoter activity interaction Z-score,[1]; [18],-0.102 ± 0.19
same,promoter activity interaction Z-score,[1]; [19],0.0857 ± 0.087
same,promoter activity interaction Z-score,[1]; [20],-0.114 ± 0.23
same,promoter activity interaction Z-score,[1]; [21],0.315 ± 0.14
same,promoter activity interaction Z-score,[1]; [22],-0.127 ± 0.56
same,promoter activity interaction Z-score,[2]; [7],0.0581 ± 0.23
same,promoter activity interaction Z-score,[2]; [8],-0.118 ± 0.23
same,promoter activity interaction Z-score,[2]; [9],-0.0289 ± 0.19
same,promoter activity interaction Z-score,[2]; [10],0.0526 ± 0.22
same,promoter activity interaction Z-score,[2]; [11],0.0725 ± 0.02
same,promoter activity interaction Z-score,[2]; [12],-0.0713 ± 0.39
same,promoter activity interaction Z-score,[2]; [13],0.0271 ± 0.23
same,promoter activity interaction Z-score,[2]; [14],0.0688 ± 0.17
same,promoter activity interaction Z-score,[2]; [15],0.114 ± 0.09
same,promoter activity interaction Z-score,[2]; [16],-0.218 ± 0.078
same,promoter activity interaction Z-score,[2]; [17],-0.082 ± 0.13
same,promoter activity interaction Z-score,[2]; [18],0.0891 ± 0.29
same,promoter activity interaction Z-score,[2]; [19],0.0879 ± 0.087
same,promoter activity interaction Z-score,[2]; [20],-0.0859 ± 0.057
same,promoter activity interaction Z-score,[2]; [21],-0.12 ± 0.13
same,promoter activity interaction Z-score,[2]; [22],-0.223 ± 0.39
same,promoter activity interaction Z-score,[3]; [7],-0.0285 ± 0.013
same,promoter activity interaction Z-score,[3]; [8],-0.27 ± 0.27
same,promoter activity interaction Z-score,[3]; [9],-0.245 ± 0.31
same,promoter activity interaction Z-score,[3]; [10],0.0289 ± 0.054
same,promoter activity interaction Z-score,[3]; [11],0.162 ± 0.082
same,promoter activity interaction Z-score,[3]; [12],-0.186 ± 0.1
same,promoter activity interaction Z-score,[3]; [13],-0.168 ± 0.14
same,promoter activity interaction Z-score,[3]; [14],0.253 ± 0.42
same,promoter activity interaction Z-score,[3]; [15],0.31 ± 0.34
same,promoter activity interaction Z-score,[3]; [16],-0.874 ± 0.12
same,promoter activity interaction Z-score,[3]; [17],-0.0944 ± 0.13
same,promoter activity interaction Z-score,[3]; [18],0.241 ± 0.093
same,promoter activity interaction Z-score,[3]; [19],0.726 ± 0.41
same,promoter activity interaction Z-score,[3]; [20],0.504 ± 0.044
same,promoter activity interaction Z-score,[3]; [21],0.739 ± 0.45
same,promoter activity interaction Z-score,[3]; [22],0.654 ± 0.45
same,promoter activity interaction Z-score,[4]; [7],0.189 ± 0.027
same,promoter activity interaction Z-score,[4]; [8],-0.944 ± 0.38
same,promoter activity interaction Z-score,[4]; [9],-0.184 ± 0.64
same,promoter activity interaction Z-score,[4]; [10],0.198 ± 0.34
same,promoter activity interaction Z-score,[4]; [11],0.19 ± 0.1
same,promoter activity interaction Z-score,[4]; [12],-0.157 ± 0.22
same,promoter activity interaction Z-score,[4]; [13],0.189 ± 0.29
same,promoter activity interaction Z-score,[4]; [14],0.0419 ± 0.49
same,promoter activity interaction Z-score,[4]; [15],0.246 ± 0.37
same,promoter activity interaction Z-score,[4]; [16],-1.37 ± 0.15
same,promoter activity interaction Z-score,[4]; [17],-0.253 ± 0.052
same,promoter activity interaction Z-score,[4]; [18],-0.163 ± 0.39
same,promoter activity interaction Z-score,[4]; [19],0.613 ± 0.94
same,promoter activity interaction Z-score,[4]; [20],0.235 ± 0.099
same,promoter activity interaction Z-score,[4]; [21],0.286 ± 0.0035
same,promoter activity interaction Z-score,[4]; [22],1.01 ± 0.33
same,promoter activity interaction Z-score,[5]; [7],0.0961 ± 0.26
same,promoter activity interaction Z-score,[5]; [8],-0.0522 ± 0.15
same,promoter activity interaction Z-score,[5]; [9],0.0395 ± 0.24
same,promoter activity interaction Z-score,[5]; [10],-0.0315 ± 0.002
same,promoter activity interaction Z-score,[5]; [11],-0.0307 ± 0.019
same,promoter activity interaction Z-score,[5]; [12],-0.0796 ± 0.096
same,promoter activity interaction Z-score,[5]; [13],0.0954 ± 0.4
same,promoter activity interaction Z-score,[5]; [14],-0.135 ± 0.051
same,promoter activity interaction Z-score,[5]; [15],0.0999 ± 0.14
same,promoter activity interaction Z-score,[5]; [16],-0.0884 ± 0.18
same,promoter activity interaction Z-score,[5]; [17],-0.00479 ± 0.23
same,promoter activity interaction Z-score,[5]; [18],0.0412 ± 0.16
same,promoter activity interaction Z-score,[5]; [19],-0.0463 ± 0.28
same,promoter activity interaction Z-score,[5]; [20],-0.0252 ± 0.33
same,promoter activity interaction Z-score,[5]; [21],0.122 ± 0.45
same,promoter activity interaction Z-score,[5]; [22],-0.094 ± 0.097
same,promoter activity interaction Z-score,[6]; [7],0.639 ± 0.76
same,promoter activity interaction Z-score,[6]; [8],0.214 ± 0.76
same,promoter activity interaction Z-score,[6]; [9],-0.337 ± 0.13
same,promoter activity interaction Z-score,[6]; [10],0.0334 ± 0.15
same,promoter activity interaction Z-score,[6]; [11],-0.365 ± 0.23
same,promoter activity interaction Z-score,[6]; [12],-0.26 ± 0.17
same,promoter activity interaction Z-score,[6]; [13],0.0782 ± 0.61
same,promoter activity interaction Z-score,[6]; [14],-0.0978 ± 0.24
same,promoter activity interaction Z-score,[6]; [15],-0.0784 ± 0.044
same,promoter activity interaction Z-score,[6]; [16],-0.877 ± 0.12
same,promoter activity interaction Z-score,[6]; [17],-0.397 ± 1.1
same,promoter activity interaction Z-score,[6]; [18],0.132 ± 0.047
same,promoter activity interaction Z-score,[6]; [19],-0.0307 ± 0.037
same,promoter activity interaction Z-score,[6]; [20],-0.7 ± 0.17
same,promoter activity interaction Z-score,[6]; [21],1.21 ± 1.3
same,promoter activity interaction Z-score,[6]; [22],-0.0415 ± 0.19
